Source: PubChem BioAssay AID1814 (Broad Institute, 2009)
Hit rate of the full screen: of about 300,000 compounds, about 22,000 (7.3%) were called active. Not shown: some 2% with an inconclusive outcome. Many of the other results were omitted from the sample, so actives are more common in it than they were. Values without a mark were called inactive. No stated cut-off is given here; in the data, active means activity score below about -60%; inconclusive means mostly about -28% to -61%; inactive means positive scores.

assay: Activators via SNCA 5'UTR binding, MLPCN (AID 1814); conditions: alpha-synuclein 5'UTR reporter, activators screen; active compounds read low; tested at 7.5 µM

Row | SMILES | activity score
1 | O=C(CN1C(=O)S/C(=C\c2ccccc2Cl)C1=O)NC1C=CS(=O)(=O)C1 (stereo not drawn) | -83.8% (active)
2 | COc1ccc2c(c1)CCc1cn3ncc(C#N)c3nc1-2 | 68.1%
3 | Cc1cccc(NC(=O)COc2ccc(Br)cc2C)n1 | -210% (active)
4 | O=C1/C(=C\Nc2ccccc2)CCN1c1ncccn1 | -99.5% (active)
5 | Cc1ccnc(NC(=O)c2ccoc2C)c1 | -147% (active)
6 | COc1ccc(C(=O)NC(=S)NC2CCCCC2)cc1 | -137% (active)
7 | CCCOc1ccc(C(=O)C(CCC(CNCC)C(=O)c2ccc(OCCC)cc2)CNCC)cc1 (stereo not drawn) | 107%
8 | Oc1ccc2ccccc2c1N=Nc1nccs1 | 87.4%
9 | O=C(COc1ccccc1)Nc1nonc1NC(=O)COc1ccccc1 | -62.2% (active)
10 | COC(=O)c1c(NC(=O)c2ccc(S(=O)(=O)N3CCOCC3)cc2)sc2c1CCN(C(C)C)C2 | -85.3% (active)
11 | Cc1cccc(OC(=O)c2sc3ncn(C)c(=O)c3c2C)c1 | -210% (active)
12 | CC(C)=CCc1c(O)c(CC=C(C)C)c2occ(-c3ccc(O)cc3)c(=O)c2c1O | -75.6% (active)
13 | N#CC(=C1SC=CS1)c1nc(-c2ccccc2)cs1 | -305% (active)
14 | CC(C)CCC(C)NC(=O)c1ccc2nccnc2c1 (stereo not drawn) | -75.9% (active)
15 | CC(=O)Nc1cccc(-c2cnc3ccccc3n2)c1 | -207% (active)
16 | O=C(Nc1cccc(-c2nc3ccccc3[nH]2)c1)c1ccc(C(=O)Nc2cccc(-c3nc4ccccc4[nH]3)c2)cc1 | -70.2% (active)
17 | COc1cc(N=Cc2c(O)[nH]c3ccccc23)cc(OC)c1OC | 81%
18 | Cc1ccc(SCC(=O)Nc2ccc3c(c2)OCCO3)cc1 | -96.9% (active)
19 | O=C(Nc1ccc(Br)cn1)c1ccc([N+](=O)[O-])cc1Cl | -92.4% (active)
20 | O=C(O)c1cccc(N=NN2CCCCCC2)c1 | -74.8% (active)
21 | O=c1c2c(-c3ccccc3)ccnc2[nH]n1-c1ccccc1 | -127% (active)
22 | COc1cccc(NC(=S)C(C#N)=C2N(C)c3ccccc3N2C)c1 | -86.1% (active)
23 | CCOc1ccc2c(c1)C(c1ccc(C)cc1)=NNC(c1ccc(C)cc1)=N2 | -63.3% (active)
24 | O=C(CSC1=NCCS1)Nc1nc(-c2ccccc2)cs1 | -83% (active)
25 | CC1CCCCN1S(=O)(=O)c1ccc(C(=O)Nc2nnc(-c3cccs3)o2)cc1 (stereo not drawn) | 89.9%
26 | Nc1cc(N)nc(SCc2cccc(F)c2)n1 | -147% (active)

Row | SMILES | activity score
27 | CCC(C)Cn1c(O)cc2nn(-c3nc4ccccc4s3)c(=O)c-2c1C (stereo not drawn) | 97.8%
28 | Cc1c(Cl)cccc1NC(=O)Nc1ccc(C(=O)N2CCCC2)cc1 | -77.6% (active)
29 | CCC(=O)/C(=C(/O)c1ccccc1)c1nc2ccccc2[nH]1 | -69% (active)
30 | Cc1cc(Cl)nc(NC(=O)Nc2cccc(Cl)c2)n1 | -64.7% (active)
31 | Cc1ccc(O)c(-c2cc(C(=O)NCc3ccccc3)[nH]n2)c1 | -148% (active)
32 | O=C(NNC(=S)Nc1ccc(Br)cc1Cl)c1ccco1 | -157% (active)
33 | Cn1c(CCN2CCCCCC2)nc2cc(NC(=O)Nc3ccccc3)ccc21 | -91.9% (active)
34 | COc1ccc2[nH]c(C(=O)Nc3ccccc3Cl)cc2c1 | -132% (active)
35 | CCc1ccccc1OCC(=O)Nc1ccc2c(c1)OCCO2 | -104% (active)
36 | Cc1nnc(N/N=C/c2ccccn2)[nH]c1=O | 117%
37 | CCCn1nnc2sc3c(c2c1=O)CCC(C)C3 (stereo not drawn) | -131% (active)
38 | C/C(=N\Nc1ncc(Cl)cc1Cl)c1ccc(S(=O)(=O)NCc2ccco2)cc1 | -141% (active)
39 | O=C(NCCSc1ccccc1)c1ccco1 | -162% (active)
40 | Brc1ccccc1/C=N/Nc1nc2ccccc2o1 | -126% (active)
41 | CCNC(=O)N1CCCC(C(=O)c2ccc(-c3ccccc3)cc2)C1 (stereo not drawn) | -101% (active)
42 | CC(=O)NNC(=O)c1csc(Cc2c(Cl)sc3ccc(Cl)cc23)n1 | 67.1%
43 | COc1ccc(C(=O)Nc2ccc3c(c2)OCO3)cc1OC | -100% (active)
44 | COc1ccc(/C=C/C(=O)Nc2cccnc2)cc1OC | -72.4% (active)
45 | COc1ccc(C(=O)Nc2nncs2)c(OC)c1 | -106% (active)
46 | Cn1c(=O)n(C)c2cc(C(=O)Nc3ccc(Br)cc3)ccc21 | -80.7% (active)
47 | O=C(CCc1ccccc1)Nc1ncc([N+](=O)[O-])s1 | -165% (active)
48 | CCOC(=O)C1(Cc2ccccc2C)CCCN(C(=O)c2ccc(COC)o2)C1 (stereo not drawn) | -84.1% (active)
49 | Cc1ccc(-c2nc3ccccc3[nH]2)cc1N | -122% (active)
50 | Oc1ccc(-c2csc(Nc3cccnc3)n2)cc1 | -116% (active)
51 | CC(C)(C)c1ccc(C(=O)CSc2ncn[nH]2)cc1 | -158% (active)
52 | Nc1c(C(=O)c2cccs2)sc2nsc(SCCN3CCCCC3)c12 | -213% (active)

Row | SMILES | activity score
53 | COc1ccc(NC(=S)N2N=CCC2c2ccccc2)cc1 (stereo not drawn) | -137% (active)
54 | Cc1cc(C(=O)NNC(=S)Nc2ccccc2C)cs1 | -135% (active)
55 | CCOC(=O)c1nn(-c2cccc(C)c2)cc1C(=O)c1ccccc1 | -90.5% (active)
56 | Cc1cc2oc3ccc(NCCC4CCCN4C)cc3c(=O)c2cc1C (stereo not drawn) | -102% (active)
57 | CCOC(=O)N1CCN(S(=O)(=O)c2ccc(C(=O)Nc3ccc(F)cc3F)cc2)CC1 | 69.5%
58 | O=C(Nn1cnc2ccccc2c1=O)c1ccc(F)cc1Cl | -87.1% (active)
59 | COc1cccc(-c2nn(-c3ccccc3)cc2/C=C(\C#N)C(=O)NCCCn2ccnc2)c1 | -65.4% (active)
60 | Cc1nn(CCOc2ccccc2)c(=O)n1-c1ccccc1F | -99.2% (active)
61 | O=C(c1noc2c1CCCC2)N1CCc2ccccc2C1 | -165% (active)
62 | CC(C)Cc1cc(C(=O)NCCc2ccccc2)no1 | -169% (active)
63 | O=C1Oc2ccccc2C(=O)/C1=C/c1ccccc1O | -96.6% (active)
64 | Cc1ccc2c(c1)NCC(C(=O)NC1CCC(C)CC1)O2 (stereo not drawn) | -67.9% (active)
65 | COc1ccc(Br)cc1C(=O)NC(=S)Nc1cc(-c2nc3ccccc3[nH]2)ccc1C | -86.2% (active)
66 | O=C(Nc1cccc([N+](=O)[O-])c1)c1ccc2c(c1)OCO2 | -99.5% (active)
67 | COC(=O)Cc1csc(/N=C/c2c(O)n(-c3cccc(C(F)(F)F)c3)c(=O)c3ccccc23)n1 | 81.8%
68 | O=C(Nc1ccc(S(=O)(=O)N2CCOCC2)cc1)c1ccc2ncsc2c1 | -76.4% (active)
69 | COCCNC(=O)c1ccc2nc(Cc3ccc(OC)c(OC)c3)oc2c1 | -80.1% (active)
70 | CCOc1ccc(C(O)Cc2nc3ccccc3n2C)cc1 (stereo not drawn) | -67.7% (active)
71 | O=C(c1ccc(Cl)cc1)c1cnc(Nc2ccccc2)s1 | -159% (active)
72 | CCOC(=O)c1ccc(NC(=O)c2cccnc2)cc1 | -77.6% (active)
73 | COc1ccc(NC(=O)CCS(=O)(=O)c2cc3c(cc2Cl)NC(=O)CO3)cc1OC | -91.8% (active)
74 | Cc1cc(SCC(=O)NCCN2C(=O)CSC2=O)nc2ccccc12 | -74.6% (active)
75 | O=C(Nc1cccc2ccccc12)c1onc2c1CCCC2 | -204% (active)
76 | O=C(/C=C/c1ccco1)Nc1ccc(Oc2ccccc2)cc1 | -217% (active)
77 | CCCOc1cccc(C(=O)Nc2nnn(CCC)n2)c1 | -87.6% (active)
78 | Cc1cccc(NC(=S)Nc2ccc(Br)cc2)c1 | -106% (active)

Row | SMILES | activity score
79 | CC(C)(C)C(=O)c1cnc(Nc2ccccc2)s1 | -123% (active)
80 | COC(=O)c1sc(NC(=O)c2csc3c2CCCC3)nc1C | -228% (active)
81 | Cc1ncc(CC(=O)n2cc(C(=O)c3cc(Cl)ccc3O)cn2)s1 | -71% (active)
82 | COc1ccc(OC)c(/C(C)=N\NC(=O)c2cc3cc(Cl)ccc3n2C)c1 | -215% (active)
83 | O=C1N=C(N2CCOCC2)S/C1=C\C=C/c1ccccc1 | -170% (active)
84 | Brc1ccccc1C1N=C(c2ccccc2)NO1 (stereo not drawn) | -157% (active)
85 | CC(c1ccccn1)N(C)C(=O)c1ccc2nc(Cc3cccc(Cl)c3)oc2c1 (stereo not drawn) | -80.8% (active)
86 | Cc1ccc(S(=O)(=O)/N=C(/Nc2ccccn2)c2ccc(Cl)cc2)cc1 | -118% (active)
87 | O=C(CSc1nnc2ccccn12)c1ccccc1 | -81.7% (active)
88 | O=C(Cc1ccc(Br)cc1)N1CCN(c2ccccn2)CC1 | -73.7% (active)
89 | CCCC1=Nc2cc(C(=O)NCc3ccco3)ccc2Sc2ccccc21 | 87.6%
90 | C=C(C)CSc1nnc(-c2ccc(C)cc2)n1N | -99.6% (active)
91 | C/C(=N\NC(=O)c1cccnc1)c1ccc(-c2ccccc2)cc1 | -92.7% (active)
92 | C/C(=N\NS(=O)(=O)c1ccc(Cl)cc1)c1ccc(NC(=O)c2ccco2)cc1 | -87.4% (active)
93 | CS(=O)(=O)N1CCc2cc(C(=O)Nc3ccccc3)ccc21 | -104% (active)
94 | CCOC(=O)c1[nH]c2c(c1C)C(=O)CC(c1ccc(N(C)C)cc1)C2 (stereo not drawn) | -105% (active)
95 | CC(C)COC(=O)c1ccc(NC(=O)C2C3C=CC(C3)C2C(=O)O)cc1 (stereo not drawn) | -101% (active)
96 | Cc1ccc(NC(=O)NC(=O)c2ccccc2)cc1F | -128% (active)
97 | CCOc1ccc(C(=O)Nc2cc(OC)ccc2OC)cc1 | -88.9% (active)
98 | COc1ccccc1-c1nnc(SCC(=O)N2CC(C)CC(C)C2)o1 (stereo not drawn) | 45.8%
99 | Clc1ccc(-c2nnc(SCc3nc4ccccc4s3)o2)cc1 | -162% (active)
100 | c1ccc(-c2ccc(OCCN3CCOCC3)cc2)cc1 | -93.6% (active)
101 | NC(=O)Cc1ccc2sc(-c3ccccc3)nc2c1 | -98.2% (active)
102 | Cc1n[nH]c(C)c1S(=O)(=O)N1CCCC(C(=O)Nc2ccc(Br)cc2)C1 (stereo not drawn) | -116% (active)
103 | COC(=O)c1c(NC(=O)c2cccs2)sc2c1CCCC2 | -128% (active)
